Screening data: PubChem, National Center for Advancing Translational Sciences (NCATS)
JMJD2A Tudor: JMJD2A Tudor domain (human) inhibition. O75164. AlphaScreen JMJD2A-Tudor / H3K4me3 peptide binding. Potency, µM (titrated, usually from 114 µM), without a hit: at the top dose activity change, negative = inhibition, usual class: inhibitors. 390,000 tested, 4.4% active; also: potency is read from the fitted curve at half-maximal effect; % is scaled to controls: 0 for no effect and ±100 for the full control effect; nearly all actives have a fitted effect of over 50% in size
HP1b binding inh: HP1-beta chromodomain-methylated histone interaction inhibition. AlphaScreen HP1-beta / biotin-H3K9me3 peptide binding. P83916. 390,000 tested, 0.56% active. Potency, µM (series often up to 114 µM), for the others: at the highest dose activity change, negative = inhibition, usual class: inhibitors; also: potency is read from the fitted curve at half-maximal effect; nearly all actives have a fitted effect of over 70% in size
Target sequence (P83916 whole entry, looked up): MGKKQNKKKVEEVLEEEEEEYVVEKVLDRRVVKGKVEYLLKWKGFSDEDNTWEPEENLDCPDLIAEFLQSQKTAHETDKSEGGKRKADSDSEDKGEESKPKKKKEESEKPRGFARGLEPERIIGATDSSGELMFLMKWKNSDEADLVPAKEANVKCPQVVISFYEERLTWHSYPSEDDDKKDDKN
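Compound inhibition of the preformed complex between 50 nM HP1-beta and 50 nM biotinylated H3K9me3 peptide was read by AlphaScreen. Buffer was PBS pH 7.4 with 0.01% Tween-20. Incubations ran 30 min at room temperature, with 10 ug/mL donor/acceptor beads.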
BAZ2B block: inhibitors of human BAZ2B bromodomain; 360,000 tested, 4.4% active; Potency, µM (titrated, usually from 114 µM), for inactives: top-dose activity change, negative = inhibition, hits mostly inhibitors; AID 504333; Q9UIF8; AlphaScreen BAZ2B-H3K14Ac peptide displacement; also: potency is read from the fitted curve at half-maximal effect; % is scaled to controls: 0 for no effect and ±100 for the full control effect; nearly all actives have a fitted effect of over 60% in size
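Compounds, titrated to a top concentration of 110 uM, were incubated 30 min at room temperature with preformed BAZ2B/acetyl-K14 H3 peptide complex (50 nM each). Proximity signal was measured by AlphaScreen after 20 min with beads.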
G9a inh: blocks human histone lysine methyltransferase G9a; G9a H3K9 monomethylation, AlphaScreen, 2 h; Potency, µM (titrated, usually from 102 µM), for the others: top-dose activity, negative = inhibition, most hits filed as inhibitors; 350,000 tested, 8.8% active; AID 504332; also: potency is read from the fitted curve at half-maximal effect; % is scaled to controls: 0 for no effect and ±100 for the full control effect; nearly all actives have a fitted effect of over 75% in size
Target sequence (Q96KQ7 913-1193 limits assumed): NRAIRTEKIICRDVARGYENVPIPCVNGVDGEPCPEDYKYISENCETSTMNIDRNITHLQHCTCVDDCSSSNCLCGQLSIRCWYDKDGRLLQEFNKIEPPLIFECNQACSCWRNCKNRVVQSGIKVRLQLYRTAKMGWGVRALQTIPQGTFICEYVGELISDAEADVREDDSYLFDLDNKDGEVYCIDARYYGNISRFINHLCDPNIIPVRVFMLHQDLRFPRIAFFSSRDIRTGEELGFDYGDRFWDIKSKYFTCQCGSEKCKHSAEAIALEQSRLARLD
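Methyltransferase reactions run at room temperature for 2 h (20 nM enzyme, 500 nM biotin-H3K9 peptide, 20 uM SAM) after a 15 min compound preincubation; product detected by AlphaScreen beads and anti-H3K9me1 antibody.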
Six1-Eya2 blk: blocks human Six1 binding to Eya2; Q15475+O00167; AlphaScreen GST-Six1/His-Eya2 binding, biochemical; hits give low values; activity change, % (no concentration beside the values); 360,000 tested, 0.56% active; AID 651725; in the data active = activity change below about -65%; inconclusive = mostly about -30% to -63%; also: % is scaled to controls: 0 for no effect and ±100 for the full control effect
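Homogeneous AlphaScreen proximity assay pairing GST-Six1 with His-tagged Eya2 (added as 5X mix: 250 nM and 500 nM) in 50 mM Tris pH 8.0, 300 mM NaCl, 1 mM TCEP. Glutathione donor and nickel acceptor beads; 1 h, 37 °C, dark.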
CtBP-E1A blk: inhibitors of CtBP/E1A interaction. AlphaScreen GST-E1A/His-CtBP binding, 1536-well; hits give low values. activity change, % (test concentration not listed). 340,000 tested, 0.49% active. AID 651724; in the data active = activity change below about -65%; inconclusive = mostly about -30% to -63%; also: % is scaled to controls: 0 for no effect and ±100 for the full control effect
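GST-E1A and His-tagged CtBP (125 nM each as 5X stock) were preincubated with pin-transferred compound for 2 h at 37 °C in the dark, then glutathione donor and nickel acceptor beads were added for 1 h before AlphaScreen reading.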
* hit, by the source's call; ! = not active in a repeat; [ ] = remark or other dose. Sampled rows, rich in hits. Any-hit rate of the full collection: about 10%. Unless noted, calls follow the shape of the dose curve; as a rule, active = well fitted inhibition curve with a large enough effect; inconclusive = small, poorly fitted or top-dose-only effect; inactive = no such curve, though single readings can be large or run the other way.

CCC(=O)Nc1cc(Cl)ccc1C(=O)O was read as JMJD2A Tudor 79µM*, HP1b binding inh 26%, BAZ2B block inconclusive, G9a inh -4%[59 µM], Six1-Eya2 blk -3 and CtBP-E1A blk 4.
C/C(=N\NC(=O)c1ccc(N/N=C(\C)c2ccc(O)cc2)cc1)c1ccc(O)cc1 was read as JMJD2A Tudor -17%, HP1b binding inh 29%, BAZ2B block inconclusive, Six1-Eya2 blk -5 and CtBP-E1A blk 2.
Screening Cc1ccc(NC(=O)CCc2nc3cccnc3n2-c2ccccc2)cc1Cl returned JMJD2A Tudor -25%, HP1b binding inh -1%, BAZ2B block inconclusive and G9a inh inconclusive.
For C#CCOCCOCCOCCNc1nc(N2CCN(C(=O)[C@H](CCCCN)n3cc(C(N)CC(C)C)nn3)CC2)nc(N2CCN(C(=O)[C@H](CCC(=O)O)n3cc(C(N)[C@H](C)CC)nn3)CC2)n1 (stereo partly drawn) the results were JMJD2A Tudor 50µM*, HP1b binding inh 49%, BAZ2B block 50µM*, G9a inh -136%[59 µM], Six1-Eya2 blk -7 and CtBP-E1A blk -5.
For CN(C)c1ccc(CNC(=O)Cn2ccc3cc(S(=O)(=O)N4CCCCCC4)ccc32)cc1 the results were JMJD2A Tudor inconclusive, HP1b binding inh 22%, BAZ2B block inconclusive and G9a inh inconclusive.
Cc1ccc(CN(Cc2cccn2-c2nnc(N3CCCC3=O)s2)C(=O)Nc2ccc(F)cc2)cc1 was read as JMJD2A Tudor -22%, HP1b binding inh 13%, BAZ2B block -5% and G9a inh -6%[59 µM].
For O=S(=O)(Nc1nc2ccccc2nc1N1CCN(CCO)CC1)c1cc(F)ccc1F the results were JMJD2A Tudor -5%, HP1b binding inh 43%, BAZ2B block 18%, G9a inh 7.1µM*, Six1-Eya2 blk 8 and CtBP-E1A blk 1.
For O=c1[nH]ccc2c(O)cccc12 the results were JMJD2A Tudor -18%, HP1b binding inh 4%, G9a inh 25µM*!, Six1-Eya2 blk 1 and CtBP-E1A blk 3.
For C/C(=N\Nc1ccc(Cl)cc1)c1ccccn1 the results were JMJD2A Tudor inconclusive, HP1b binding inh -7%, BAZ2B block inconclusive, G9a inh 3.5µM*, Six1-Eya2 blk -16 and CtBP-E1A blk -10.
`O=C(CN1C(=O)NC2(CCCCC2)C1=O)Nc1cc(C(F)(F)F)ccc1N1CCCCC1` gave JMJD2A Tudor -9%, HP1b binding inh 24%, BAZ2B block -5%, G9a inh -5%[0.501 µM], Six1-Eya2 blk 3 and CtBP-E1A blk 7.
Cc1cc(C)c(NS(=O)(=O)c2ccccc2)c(C)c1 was read as JMJD2A Tudor -1%, HP1b binding inh 15%[57 µM], Six1-Eya2 blk 8 and CtBP-E1A blk -5.
For CCOc1nc(-c2ccc(C)cc2)ccc1-c1noc(-c2ccccc2F)n1 the results were JMJD2A Tudor -11%, HP1b binding inh 18%, BAZ2B block -1% and G9a inh 12%[59 µM].
O=c1nccc(Nc2ccccc2)[nH]1 was read as JMJD2A Tudor -12%, HP1b binding inh 33%, BAZ2B block -3%, G9a inh 11%[12.7 µM] and Six1-Eya2 blk 4.
Screening O=S(=O)(Nc1cccc(-c2ccc(N3CCOCC3)nn2)c1)c1ccc(F)cc1F returned JMJD2A Tudor -20%, HP1b binding inh 17%[57 µM], BAZ2B block -2% and G9a inh 4%[59 µM].
Screening COc1ccccc1CN1CCN(C2CCN(C(=O)Nc3ccccc3)CC2)C(=O)C1=O returned JMJD2A Tudor 10%, HP1b binding inh 45%, BAZ2B block 0% and G9a inh -3%[12.7 µM].
`Cc1cccc(-n2c(CNC(=O)c3ccc(S(=O)(=O)N4CCCCC4)cc3)n[nH]c2=S)c1` gave JMJD2A Tudor 35µM*, HP1b binding inh 28%, BAZ2B block 2%, G9a inh 7.1µM*, Six1-Eya2 blk -4 and CtBP-E1A blk 4.
Screening CSc1nc(N)c2ncn([C@@H]3O[C@H](COP(=O)(O)OP(=O)(O)OP(=O)(O)O)[C@@H](O)[C@H]3O)c2n1 returned G9a inh 37%[59 µM].
For C/C(=C(/CCO)SSCC1CCCO1)N(C=O)Cc1cnc(C)nc1N (stereo not drawn) the results were JMJD2A Tudor -16%, HP1b binding inh 55%, BAZ2B block 6%, G9a inh 13µM*, Six1-Eya2 blk 0 and CtBP-E1A blk 5.
For COc1ccc(C(=O)N2CCCC(CO)(Cc3ccccc3C)C2)o1 (stereo not drawn) the results were JMJD2A Tudor -17%, HP1b binding inh -17%, BAZ2B block -34%, G9a inh 79µM*, Six1-Eya2 blk -1 and CtBP-E1A blk 3.
CCOc1ccccc1C(=O)Nc1cc(-c2ccc(C)cc2)no1 was read as JMJD2A Tudor -11%, HP1b binding inh 41%, BAZ2B block -9% and G9a inh -7%[59 µM].
`CC(C)C(=O)Nc1ccc(C(=O)N/N=C/c2cc(Br)cc(Br)c2O)cc1` gave JMJD2A Tudor inconclusive, HP1b binding inh 9%, BAZ2B block 7.9µM*, Six1-Eya2 blk -1 and CtBP-E1A blk -11.
Screening CN(C)CCCc1cc(C(=O)Nc2ccc(-c3ccncc3)cc2)ccc1O returned G9a inh 25µM*!.
`N=c1c[n+](N2CCOCC2)[n-]o1` gave JMJD2A Tudor 56µM*, HP1b binding inh 2%, BAZ2B block 50µM*, G9a inh 8.9µM*!, Six1-Eya2 blk 6 and CtBP-E1A blk -5.
`CCOc1ccc(CCNC(=O)Cn2ncn3c(cc4sc(C)cc43)c2=O)cc1OCC` gave JMJD2A Tudor -6%, HP1b binding inh 16%, BAZ2B block 0% and G9a inh -2%[59 µM].
CCc1ccc(S(=O)(=O)c2nnn3c2nc(N(CC)Cc2ccccc2)c2cc(Cl)ccc23)cc1 was read as JMJD2A Tudor 3%, HP1b binding inh 41%, BAZ2B block 12% and G9a inh 8%[59 µM].
Screening O=C(C[n+]1ccccc1)c1ccc(NC(=O)c2ccccc2)cc1 returned JMJD2A Tudor inconclusive, HP1b binding inh 16%, BAZ2B block -12%, G9a inh 16µM*, Six1-Eya2 blk 9 and CtBP-E1A blk 12.
